An excerpt weighted towards active compounds, which were near 3% of everything screened.
Tau fluor counter: counter-screen for tau fibril formation inhibitors | tau K18 P301L Alexa594 fluorescence, heparin fibrillization | Potency, µM (top dose mostly 57.7 µM), without a hit: top-dose activity change, negative = decrease | actives 0.93% (n = 280,000); further: nearly all actives have a fitted effect of over 55% in size
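Human K18 P301L tau (15 uM unlabeled plus 0.24 uM Alexa 594-labeled, final) in 100 mM sodium acetate pH 7 was mixed with compound and 20 uM heparin and incubated 6 hr at 37 C.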
TexasRed fluor: Texas Red fluorescence interference in TRb-SRC2 counter-screen. actives 0.29% (n = 280,000). Potency, µM (highest dose often 106 µM), for the others: at the top dose fluorescence change, negative = quenching. TRb/SRC2 Texas Red total fluorescence interference; active means well fitted curve in either direction with a large enough effect; inconclusive means small, poorly fitted or top-dose-only effect
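Flags fluorescent or light-absorbing compounds by total fluorescence, S + 2P, at 555 nm excitation and 632 nm emission. Mixture: 20 nM Texas Red SRC2 peptide, 0.6 uM human TRb LBD, 1 uM T3, 5% DMSO; compound exposure 5 h at ambient temperature.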
Tau fibril FP: blocks human tau fibril formation measured by polarization. P10636. K18 P301L tau heparin fibrillization, Alexa594 FP, 6 h. Potency, µM (doses to about 57.7 µM), inactives show at the top dose activity, negative = inhibition, most hits filed as inhibitors. actives 0.39% (n = 280,000); further: nearly all actives have a fitted effect of over 55% in size
Target sequence (P10636 561-689 P618L limits assumed): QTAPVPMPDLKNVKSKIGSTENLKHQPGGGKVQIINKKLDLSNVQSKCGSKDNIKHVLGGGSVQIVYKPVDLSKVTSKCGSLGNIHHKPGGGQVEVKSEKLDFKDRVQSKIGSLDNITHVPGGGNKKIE
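K18 P301L tau (15 uM unlabeled/0.24 uM Alexa 594-labeled, final) + compound + heparin 20 uM final; 100 mM NaOAc pH 7; 6 hr 37 C; ThT 30 uM final added, 1 hr RT; FP ex 555/em 632 nm.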
TRb-SRC2 inh: disrupts binding of human TR beta to SRC2. P10828. TRbeta-SRC2 peptide binding, fluorescence polarization; receptor liganded with 1 µM T3. Potency, µM (highest dose often 106 µM), without a hit: at the top dose activity change, negative = inhibition, usual class: inhibitors. actives 0.065% (n = 280,000). AID 1469;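 further: plate controls were bound peptide for no effect and peptide without receptor for full effect; nearly all actives have a fitted effect of over 50% in size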
Target sequence (P10828 whole entry, looked up): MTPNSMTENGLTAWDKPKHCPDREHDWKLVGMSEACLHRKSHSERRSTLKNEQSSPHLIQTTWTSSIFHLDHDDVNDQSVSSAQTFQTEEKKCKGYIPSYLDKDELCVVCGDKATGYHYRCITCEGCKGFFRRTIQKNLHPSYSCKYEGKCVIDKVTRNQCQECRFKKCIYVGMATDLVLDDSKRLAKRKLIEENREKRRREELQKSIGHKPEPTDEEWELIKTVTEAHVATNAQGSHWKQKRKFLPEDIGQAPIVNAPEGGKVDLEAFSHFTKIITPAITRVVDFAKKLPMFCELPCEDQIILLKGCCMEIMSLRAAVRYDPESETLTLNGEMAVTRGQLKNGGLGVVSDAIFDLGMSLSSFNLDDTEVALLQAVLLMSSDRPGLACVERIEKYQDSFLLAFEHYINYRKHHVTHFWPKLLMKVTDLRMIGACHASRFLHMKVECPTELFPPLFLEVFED
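TRb LBD 0.6 uM + Texas Red SRC2 peptide 20 nM, 1 uM T3, Tris buffer w/ 5% DMSO; compound pinned, 5 h RT; FP read ex 555/em 632; normalized to unbound and bound controls.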
Tau ThT inhib: tau fibrillization inhibition (ThT binding). Potency, µM (doses to about 57.4 µM), inactives show at the highest dose activity, negative = inhibition, usual class: inhibitors. recombinant tau K18 P301L (four-repeat tau fragment), heparin-induced fibrillization, ThT fluorescence. actives 2.1% (n = 270,000); further: nearly all actives have a fitted effect of over 55% in size
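Heparin-induced (20 uM) aggregation of recombinant human K18 P301L tau, 15 uM unlabeled with 0.24 uM labeled, pH 7 acetate buffer, 6 hr at 37 C with compound. Fibrils quantified by 30 uM ThT fluorescence after 1 hr ambient incubation.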
The depositor's hits bear a star; ? = inconclusive; / = not tested or not shown; ! = a repeat was not active; [ ] = dose if it differs, or a comment. Unless noted, the call rests on the fitted dose curve; in most records, active means well fitted curve in the direction sought with a large enough effect; inconclusive means small, poorly fitted or top-dose-only effect, or another doubt; inactive means no such curve, though single readings can be large; an effect the other way counts as inactive or inconclusive. Unless noted, on the % scale 0 is the no-effect control and ±100 the full control effect; potency means the concentration at half of the fitted maximal effect.

SMILES	Tau fluor counter	TexasRed fluor	Tau fibril FP	TRb-SRC2 inh	Tau ThT inhib
CCN(CC)CCNC(=O)C(=O)NCC(c1cccnc1)N1CCN(c2ccccc2)CC1 (stereo not given)	3%	89µM*[quencher]	4%	-25%	1%
COc1cccc(CNC(=O)CCCn2ncn3c(cc4occc43)c2=O)c1OC	-10%	-4%	-3%	4%	-4%
O=c1cc2oc3cc(O)c(O)cc3c(-c3ccccc3O)c-2cc1O	?	40µM*[fluorescent]	13µM*	18µM*	2.5µM*
CCN(CC)c1ccc(/C=C2\CCC(/C=C(\C#N)C(=O)Nc3ccccc3F)=C2N2CCOCC2)cc1	?	?	?	17%	?
COc1ccc(/C=C/C(=O)Nc2ccc(Cl)c(Cl)c2)cc1OC	10µM*[quencher]	1%	14µM*	-3%	?
Cc1cccnc1Nc1nc(-c2ccc(O)cc2)cs1	18µM*[quencher]	-4%	12%	-10%	13µM*
O=C(N/N=C/C1=C(N2CCOCC2)C(=C\c2ccccc2)/CC1)Nc1ccccc1	-19%	1%	0%	1%	?
COc1cc(/C=N/NC(=O)c2cccc([N+](=O)[O-])c2)ccc1OCc1ccccc1	11µM*[quencher]	4%	?	0%	?
Cc1ccc(C)c(CN2CCCN(CC(=O)Nc3ccc(C)c(C)c3)S2(=O)=O)c1	-9%	1%	1%	5%	1%
CSc1ccc(C2NC(=O)c3c(sc4c3CCN(C)C4)N2)cc1 (stereo not given)	-8%	-3%	1%	3%	-5%
CCOC(=O)COc1ccc(C)cc1C(=O)c1ccn2nc(-c3ccc(C)cc3)cc2n1	5%	4%	2%	8%	3%
N#Cc1nc(-c2cccs2)oc1NCc1ccccc1	?	-7%	12%	0%	-17%
COc1ccc(NC2=C(c3ccc(OC)cc3)C(=O)c3ccccc32)cc1	?	1%	?	1%	?
COc1ccccc1N1CCN(C(=O)CCNS(=O)(=O)c2ccc(Br)s2)CC1	-11%	-5%	10%	5%	-5%
Cc1cc(C)c(S(=O)(=O)Nc2cc(SCC(=O)O)c(O)c3ccccc23)cc1C	?	-3%	25µM*	-17%	13µM*
COc1ccc(CCNC(=O)CSc2cn(CCNC(=O)c3ccccc3F)c3ccccc23)cc1OC	-21%	3%	4%	15%	?
CCN(CC)c1ccc(NC(=O)CN2CCN(CC(=O)Nc3ccc(F)cc3)CC2)cc1	-17%	0%	17%	5%	-6%
COc1ccc2c(CNCc3ccco3)c(C(=O)O)n(Cc3cccc(F)c3)c2c1	-12%	0%	-3%	-3%	-2%
Cc1nc(-c2ccccc2)c(-c2ccccc2)[nH]1	-11%	-1%	3%	1%	-6%
Cc1c(N2C(=O)/C(=C\c3ccccc3O)SC2=S)c(=O)n(-c2ccccc2)n1C	-26%	-1%	?	-6%	32µM*
CN(C)c1ccc(/C=N/Nc2ccc(-n3ccnc3)nn2)cc1	?	-3%	-9%	4%	5µM*
CCN(CC)c1ccc(/C=N/NC(=O)c2cnccn2)cc1	-17%	-6%	-4%	-12%	14µM*
CC1=C(C#N)C(=O)OC(C)(C)C1	10%	45µM*[fluorescent]	7%	?	2%
NCCC[C@@H](CC(=O)N[C@@H]1CCCC[C@H]1C(=O)N[C@H](CC(=O)N[C@@H](CCC(=O)O)CC(=O)O)Cc1ccccc1)NC(=O)C[C@H](Cc1c[nH]c2ccccc12)NC(=O)[C@@H]1CCCC[C@H]1N	-7%	2%	-5%	-8%	-11%
COc1cc(Nc2nc(SCc3cccc(Cl)c3)nc3ccccc23)cc(OC)c1	?	-1%	7.9µM*	2%	?
SMILES	Tau fluor counter	TexasRed fluor	Tau fibril FP	TRb-SRC2 inh	Tau ThT inhib
Cc1ccc(NC(=O)CSc2nnc(-c3ccco3)c(-c3ccco3)n2)cc1	?	?	?	1%	7.9µM*
O=C(OC1Cc2c(O)cc(O)cc2OC1c1cc(O)c(O)c(O)c1-c1c(C2Oc3cc(O)cc(O)c3CC2O)cc(O)c(O)c1O)c1cc(O)c(O)c(O)c1 (stereo not given)	13µM*[quencher]	-24%	?	-1%	18µM*
CCN(CC)C(=O)CSc1nc(N)c(C(=O)Nc2ccc(OC)cc2)s1	-3%	-3%	15%	6%	-5%
CC(=O)C1=C(C)OC2(O)c3ccccc3C(=O)C12O (stereo not given)	-13%	2%	?	-21%	2.2µM*
Cc1ccc(Nc2nnc(SCC(=O)Nc3cccc(S(=O)(=O)N4CCCCC4)c3)s2)cc1	7.9µM*[quencher]	0%	-13%	12%	-1%
Cc1ccc(Cl)cc1NC1=C/C(=N\S(=O)(=O)c2cccs2)c2ccccc2C1=O	?	4%	-2%	-22%	4.5µM*
COC(=O)c1ccc(NC(=O)N2CCN(c3nnc(C)c4c(C)n(-c5ccccc5)nc34)CC2)cc1	0%	-9%	0%	2%	-17%
COc1ccc(S(=O)(=O)NCCc2sc(C)nc2C)cc1F	-13%	-3%	-6%	-7%	-11%
CC(C)n1c(O)c(N=Nc2ccc(Cl)c(C(=O)O)c2)c2ccccc21	0%	1%	-2%	-3%	16µM*
Cc1cccc(N=C2NN=C(c3ccc4c(c3)OCCO4)CS2)c1	?	-5%	-12%	2%	11µM*
O=c1[nH]c(S)c(/C=C2\C=Nc3ccccc32)s1	?	-6%	?	0%	1.4µM*
Oc1[nH]c2ccccc2c1C=Nc1ccc2c(c1)OCO2	?	-9%	12%	2%	7.9µM*
CCOC(=O)C1=C(CSc2nc3c(cc2C#N)CN(C)CC3)OC(N)=C(C#N)C1c1ccc(F)cc1 (stereo not given)	?	2%	?	-26%	16µM*
O=C(Nc1cc(Sc2nc3ccccc3s2)cc([N+](=O)[O-])c1)c1ccccc1F	13µM*[quencher]	1%	?	3%	-15%
Cc1ccccc1CNC(=O)CCSCc1cnn(-c2ccccc2)c1-n1cccc1	-23%	0%	-3%	5%	?
CC1(OC(=O)CCc2ccccc2)C(=O)C=C2C=C(c3ccc(C#N)cc3)N(c3ccccc3)C=C2C1=O (stereo not given)	-1%[11.6 µM]	-6%[11.2 µM]	?	-3%[11.2 µM]	13µM*!
CN(C)c1ccc(C(=O)Nc2nc3c(s2)CCCC3)cc1	?	-6%	5%	1%	7.9µM*
COc1cc(-c2cc(OC)c3c(C)oc(C)c3c(=O)c2)ccc1OC(=O)c1cccc(Cl)c1	-8%	501µM*[quencher]	3%	?	-13%
COC(=O)c1ccc(NC(=O)CC2C(=O)N(c3ccc(C)cc3)C(=O)N2Cc2ccc(OC)cc2)cc1 (stereo not given)	?	0%	-13%	1%	?
Cc1ccc(-c2nc(N)sc2-c2ccc(C)cc2)cc1	14µM*[quencher]	-4%	-14%	-6%	?
S=c1[nH]c2ccc3ccccc3c2[nH]1	0%	0%	1%	-1%	-3%
O=[N+]([O-])c1cc(Cl)c(O)c2ncccc12	-20%	-2%	-5%	14%	13µM*
COC(=O)c1ccc(Nc2cc(C)nc(-c3ccccc3O)n2)cc1	?	-2%	?	-12%	1%

Source: PubChem BioAssay (National Center for Advancing Translational Sciences (NCATS))
